The record followed here is PubChem BioAssay (NCATS).

Values joined by “and” are separate entries in the source; they are usually repeats but may differ in a detail not shown here. Equal entries are not always repeated. Results filed as inconclusive are left out. Active and inactive are the calls of the source. Unless noted, the call rests on the fitted dose curve; in most records, active means well fitted curve in the direction sought with a large enough effect; inconclusive means small, poorly fitted or top-dose-only effect, or another doubt; inactive means no such curve, though single readings can be large; an effect the other way counts as inactive or inconclusive.

Assay [1] in a line: Cell Viability - LYMP2-014 (AID 983).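 Further: cells exposed to compound for 24 h at 37 °C; plate controls were DMSO only for no effect and 92 µM tetraoctylammonium bromide for full effect; nearly all actives have a fitted effect of over 50% in size.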 Summed up: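 Luminescent ATP signal (CellTiter-Glo, 30 min at room temperature) serves as the viability read-out after 24 hr compound exposure at 37 C. Cells were seeded at 2500 per well and settled 5 hr beforehand.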
Assay [2] can be described thus: Cell Viability - LYMP2-016 (AID 984).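 Further: cells exposed to compound for 24 hours at 37 °C; on the % scale 0 is the no-effect control and ±100 the full control effect; nearly all actives have a fitted effect of over 55% in size.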 In a few lines:
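qHTS, 1536-well: 2500 LYMP2-016 cells/well, 5 hr 37 C, compound added, 24 hr 37 C, CellTiter-Glo 30 min RT, luminescence. Tetraoctylammonium bromide positive control. AC50 via Hill fit.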

Assay [3] in a line: Cell Viability - LYMP2-018 (AID 985).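 Further: plate controls were DMSO only for no effect and tetraoctylammonium bromide at 92 µM for full effect; nearly all actives have a fitted effect of over 50% in size.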 In a few lines: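 Luminescent ATP signal (CellTiter-Glo, read after 30 min at room temperature) reports viable cells after 24 hr compound treatment at 37 C. Concentration-response data were fitted to the standard Hill equation for AC50.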
The nature of assay [4]: Cell Viability - LYMP2-022 (AID 987).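 Further: 0% = DMSO alone and full effect = tetraoctylammonium bromide at 92 µM; nearly all actives have a fitted effect of over 55% in size.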 In a few lines: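 qHTS: human lymphoblastoid cells 2500/well; 5 hr 37 C; cpd added; 24 hr 37 C; CellTiter-Glo, 30 min RT; luminescence. AC50 via Hill fit; tetraoctylammonium bromide positive ctrl.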
A short description of assay [5]: Cell Viability - LYMP2-026 (AID 989).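 Further: cells exposed to compound for 24 h at 37 °C; on the % scale 0 is the no-effect control and ±100 the full control effect; nearly all actives have a fitted effect of over 50% in size.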 Summed up: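 Luminescent ATP signal (CellTiter-Glo, 30 min room temperature) measures viable lymphoblastoid cells after 24 hr compound treatment at 37 C. Decreased ATP reflects acute toxicity; AC50 values come from Hill-equation modeling.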
A short description of assay [6]: Cell Viability - LYMP1-002 - Assay at 24 hr (AID 993). Further: on the % scale 0 is the no-effect control and ±100 the full control effect. In a few lines:
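Cells plated 2500/well, 5 hr 37 C; compounds added, 24 hr 37 C; CellTiter-Glo added, 30 min RT; luminescence read. Tetraoctylammonium bromide positive control. Hill-equation AC50.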

Assay [7] in a line: Cell Viability - LYMP1-002 - Assay at 40 hr (AID 994).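 Further: 0% = DMSO only and full inhibition = 92 µM tetraoctylammonium bromide; nearly all actives have a fitted effect of over 60% in size.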 In a few lines:
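Luminescent ATP signal served as the viability readout, with decreases taken as toxicity. Cells were treated with compounds across a concentration range for 40 hours at 37 C, and AC50 values came from standard Hill modeling.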

Assay [8] addresses alpha-glucosidase (Oryza sativa, rice) (UniProt Q653V4). Description: Counterscreen for Glucocerebrosidase Inhibitors: qHTS Assay for Rice alpha-Glucosidase at pH 5.0 (AID 997).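 Further: 0% = full activity with enzyme and -100% = basal without enzyme.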 In a few lines: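 Rice alpha-glucosidase (4 nM final) with 400 uM 4-methylumbelliferyl-alpha-D-glucopyranoside in citrate buffer pH 5.0, 20 min at room temperature, stopped at pH 10; fluorescence 365/440 nm, compounds 0.7 nM–77 uM, AC50 from Hill fits.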
A general note: Counterscreens check selectivity or assay interference.

Assay [9] in a line: Validation of Assay for Modulators of Lamin A Splicing (AID 1459; active means well fitted curve in the direction sought with a large enough effect in the signal ratio; the % refers to the signal ratio;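 further: cells exposed to compound for two days before reading; 0% is about no effect; ratio rise marks activators and ratio drop marks inhibitors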). In a few lines: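 Readout: ratio of GFP (500-530 nm) to RFP (575-640 nm) total object intensity by 488 nm laser-scanning cytometry after 48 hrs. Cells were HeLa S3 clones carrying lamin A-EGFP minigene plus DsRed2 viability reporter; vehicle 0.5% DMSO final.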
Assay [10] can be described thus: qHTS Assay for Lipid Storage Modulators (AID 1519; calls by dose curve; on activity change, negative = inhibition: on the % scale 0 is the no-effect control and ±100 the full control effect). The note with it: Drosophila S3 cells, BODIPY lipid droplet/cell ratio, laser cytometry, cells loaded with oleic acid. Summed up:
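Cells seeded at 5,000 per well were treated with compounds over a concentration series and loaded with oleic acid (400 uM, as added). Lipid droplet fluorescence (488 nm excitation, 500-530 nm channel) was read by laser-scanning cytometry and normalized to 20 uM Triacsin C.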
Background: qHTS replaces the single test concentration by a dilution series.

For assay [11], the target named is DNA repair nuclease/redox regulator APEX1 (Homo sapiens) (UniProt P27695). Kind of assay: qHTS Validation Assay for Inhibitors of the Human Apurinic/apyrimidinic Endonuclease 1 (APE1) (AID 1705;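 further: TAMRA fluorescence gain over two minutes as APE1 cuts a quenched THF abasic duplex; on the % scale 0 is the no-effect control and ±100 the full control effect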). In a few lines: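 Read-out: TAMRA fluorescence (525 nm ex, 598 nm em) from cleavage of a quenched THF abasic-site duplex, 50 nM final; activity taken as intensity change between third and first of three reads 60 s apart.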
Sequence of DNA repair nuclease/redox regulator APEX1 (Homo sapiens) (P27695 whole entry, looked up): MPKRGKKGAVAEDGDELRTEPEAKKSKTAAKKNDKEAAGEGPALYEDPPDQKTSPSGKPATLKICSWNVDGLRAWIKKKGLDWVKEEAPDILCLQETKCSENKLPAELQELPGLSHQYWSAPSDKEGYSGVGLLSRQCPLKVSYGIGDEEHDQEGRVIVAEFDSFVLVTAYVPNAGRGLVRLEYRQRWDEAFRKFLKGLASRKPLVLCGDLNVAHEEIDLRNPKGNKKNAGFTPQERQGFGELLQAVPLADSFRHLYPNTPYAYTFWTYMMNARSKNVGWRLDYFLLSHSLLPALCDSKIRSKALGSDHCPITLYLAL

Assay [12] can be described thus: Counterscreen for APE1 Inhibitors: Fluorescent Dye Displacement Validation Assay (AID 1707).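 Further: plate controls were ThO with dsDNA and no compound for no effect and ThO without dsDNA for full effect.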 In a few lines:
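Thiazole Orange (250 nM) bound to 50 nM TAMRA-labelled dsDNA with tetrahydrofuran abasic site; displacement by DNA-binding compounds lowers fluorescence. Buffer 50 mM Tris-HCl pH 7.5, 50 mM NaCl, 2 mM MgCl2, 0.01% Tween-20; endpoint read at 480/540 nm.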

The target of assay [13] is Endonuclease 4 (Escherichia coli (strain K12)) (UniProt P0A6C1). Description: Counterscreen for APE1 Inhibitors: qHTS Validation Assay for Inhibitors of Endonuclease IV (AID 1708). Further: on the % scale 0 is the no-effect control and ±100 the full control effect. In a few lines: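 E. coli EndoIV at 2 nM final, preincubated 15 min at room temperature with compound, then 50 nM TAMRA/BHQ-2 THF abasic-site duplex added. Buffer: 50 mM Tris-HCl pH 7.5, 50 mM NaCl, 2 mM MgCl2, 1 mM DTT, 0.01% Tween-20. Kinetic fluorescence increase, third minus first read.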

A short description of assay [14]: qHTS for differential inhibitors of proliferation of Plasmodium falciparum line GB4 (AID 1816).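 Further: parasite growth measured after 72 h incubation.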 Further: potency means the concentration at half of the fitted maximal effect.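 On activity change, negative = inhibition: 0% = vehicle DMSO and -100% = reference inhibitor.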 To be noted: Potency: Plasmodium falciparum GB4 proliferation inhibition.
A short description of assay [15]: qHTS for differential inhibitors of proliferation of Plasmodium falciparum line 3D7 (AID 1876). Further: potency means the concentration at half of the fitted maximal effect.
Assay [16] in a line: qHTS for differential inhibitors of proliferation of Plasmodium falciparum line D10 (AID 1877).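 Further: parasites grown with compound for 72 h before DNA staining; plate controls were vehicle wells for no effect and reference inhibitor wells for full effect.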
The nature of assay [17]: qHTS for differential inhibitors of proliferation of Plasmodium falciparum line Dd2 (AID 1882). Further: nearly all actives have a fitted effect of over 65% in size. Further: potency means the concentration at half of the fitted maximal effect.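 On activity change, negative = inhibition: plate controls were DMSO vehicle for no effect and 0.29 µM artemisinin for full effect.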 The note with it: Potency: Plasmodium falciparum Dd2 proliferation inhibition. Summed up: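 Dd2-infected erythrocytes (0.3% parasitemia, 2.5% hematocrit final) incubated with compound 72 h at 37 C, 5% CO2; lysed with saponin/Triton buffer containing SYBR Green I, incubated overnight in the dark, then read by fluorescence (485/535 nm). Normalized to 0.29 uM artemisinin and DMSO.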

Assay [18] in a line: qHTS for differential inhibitors of proliferation of Plasmodium falciparum line W2 (AID 1883).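 Further: parasites grown with compound for 72 h before lysis and staining.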 Further: potency means the concentration at half of the fitted maximal effect.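 On activity change, negative = inhibition: 0% = vehicle wells and -100% = control inhibitor wells.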 The note with it: Potency: Plasmodium falciparum W2 proliferation inhibition.
The target of assay [19] is Alpha-galactosidase A (Homo sapiens) (UniProt P06280). Description: Counterscreen for Glucocerebrosidase Inhibitors: qHTS Assay for Human alpha-Galactosidase at pH 4.5 (AID 992). Further: 0% is about no effect. Summed up:
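Human enzyme (2 nM) with 80 uM 4-methylumbelliferyl alpha-D-galactopyranoside in 50 mM citric acid, 0.005% Tween-20, pH 4.5, 20 min at room temperature. Compounds 0.7 nM–77 uM; fluorescence Ex 365/Em 440 after pH 10 stop; AC50 from Hill fits.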

Assay [20] is described as follows: qHTS for differential inhibitors of proliferation of Plasmodium falciparum line 7G8 (AID 1815).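 Further: parasite growth measured after three days of incubation.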 Further: potency means the concentration at half of the fitted maximal effect.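 On activity change, negative = inhibition: plate controls were vehicle wells for no effect and reference inhibitor wells for full effect.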
Setting [21] is: measured here: cell count channel max response.
Where [22] appears, read: measured here: lipid channel max response.

Sequence of Alpha-galactosidase A (Homo sapiens) (P06280 whole entry, looked up): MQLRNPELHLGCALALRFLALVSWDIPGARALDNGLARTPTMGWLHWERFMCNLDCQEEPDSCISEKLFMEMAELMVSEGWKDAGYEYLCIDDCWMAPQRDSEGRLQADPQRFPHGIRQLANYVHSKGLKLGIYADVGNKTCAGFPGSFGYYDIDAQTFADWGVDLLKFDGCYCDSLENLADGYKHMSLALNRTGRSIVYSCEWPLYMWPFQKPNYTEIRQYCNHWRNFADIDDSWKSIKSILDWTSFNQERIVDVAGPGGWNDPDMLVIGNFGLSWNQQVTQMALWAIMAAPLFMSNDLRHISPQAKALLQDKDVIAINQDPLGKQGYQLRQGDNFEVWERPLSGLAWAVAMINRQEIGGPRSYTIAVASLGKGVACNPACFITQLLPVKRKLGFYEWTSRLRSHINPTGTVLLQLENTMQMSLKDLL

Regarding `CCCCNC(=O)NS(=O)(=O)c1ccc(C)cc1`, the compound was called inactive in assay [1], in assay [2], in assay [5], in assay [6], in assay [8] and in assay [9]. For the same compound, in assay [12], the outcome was inactive. Besides, the Potency entry in assay [3], in [4], in assay [7], in assay [11], in assay [13] and in [14] was “inactive” in each case. Besides, the Potency entry in assay [15], in assay [16], in assay [17] and in assay [18] was “inactive” throughout. In addition, the activity change, negative = inhibition is 0.284% (inactive) in assay [10] (at 25.7 µM (top of the series)); 5.43% (inactive) and -0.0777% (inactive) in assay [10] (at 57.5 µM (top of the series)). For the same compound, the max response in assay [10] (setting [21]) is -2.87% and 13.1% and 19.7%; in assay [10] (setting [22]) it was -2.83% and 21.8% and 21.4%.

For the compound `COC(=O)[C@@H](N)Cc1ccc(O)c(O)c1`, the compound was classed as inactive in assay [19], in assay [8], in assay [9] and in [12]. Moreover, the Potency result in [11], in [13] and in assay [17] was “inactive” each time. The Potency in assay [14] was 14.1 µM (active).

In the case of `CCN(CC)CCOCCOC(=O)C1(c2ccccc2)CCCC1`, the compound was classed as inactive in assay [19], in assay [8], in [9] and in assay [12]. In addition, the Potency entry in assay [11] is “inactive”. The Potency in [20] is 3.16 µM (active); in [17] it was 2.24 µM (active); in assay [18], 0.794 µM (active).

As for `COc1ccc(CCN(C)CCCC(C#N)(c2cc(OC)c(OC)c(OC)c2)C(C)C)cc1OC` (stereo not given), the result in assay [9] and in [12] was inactive. For the same compound, the Potency result in assay [11] and in assay [13] was “inactive” each time. Moreover, the Potency in assay [20] was 7.08 µM (active); in assay [14] it was 6.31 µM (active); in [15], 3.16 µM (active); in assay [17], 3.55 µM (active); in assay [18], 2.24 µM (active).

With `N[C@@H](COP(=O)(O)O)C(=O)O`, the compound was called inactive in assay [19], in [8], in [9] and in [12]. For the same compound, the activity change, negative = inhibition in [10] (at 57.5 µM (top of the series)) was 3.29% (inactive) and -0.662% (inactive). Also, the max response is 18.8% and -18.9% in assay [10] (setting [21]); 26.3% and -20.3% in [10] (setting [22]). Moreover, the Potency result in [11], in assay [20], in [14], in assay [15], in assay [16] and in assay [17] was “inactive” each time.

Turning to `Cc1cc(C)c(/C=C2\C(=O)Nc3ccccc32)[nH]1`, the outcome in [9] was inactive. For the same compound, the Potency entry in assay [11], in assay [13], in assay [15], in [16] and in assay [17] was “inactive” in each case.

In the case of `CCCOc1ccccc1-c1nc2n[nH]nc2c(=O)[nH]1`, the compound was called inactive in assay [19], in assay [8] and in [12]. In addition, the activity change, negative = inhibition in [10] (at 25.7 µM (top of the series)) is -0.67% (inactive); in assay [10] (at 57.5 µM (top of the series)), 9.88% (inactive) and -1.66% (inactive). In addition, the max response was 4.38% and 27.6% and 39.3% in assay [10] (setting [21]); 5.08% and 45.2% and 35.5% in assay [10] (setting [22]). The Potency entry in [11], in [16] and in assay [17] was “inactive” in each case.

With `COC(=O)C1=C(C)NC(C)=C(C(=O)OCCN(C)Cc2ccccc2)C1c1cccc([N+](=O)[O-])c1` (stereo not given), the activity change, negative = inhibition in [10] (at 57.5 µM (top of the series)) was 2.25% (inactive). Besides, the figures for the max response in assay [10] (setting [21]) and in assay [10] (setting [22]) were -9.5% and -7.38%, respectively. The Potency result in assay [11] was “inactive”. Moreover, the result in assay [12] was inactive.

On to `O=c1[nH]c(=O)n([C@H]2C[C@H](O)[C@@H](CO)O2)cc1Br`, for which the compound was called inactive in assay [1], in assay [2], in assay [5], in assay [19], in assay [6] and in assay [8]. The compound was classed as inactive in assay [12]. The Potency result in assay [3], in assay [4], in assay [7], in assay [11], in [13] and in [20] was “inactive” each time. In addition, the Potency entry in assay [14], in [15], in [16], in assay [17] and in [18] was “inactive” in each case. In addition, in assay [10] (at 57.5 µM (top of the series)), the activity change, negative = inhibition is -1.72% (inactive) and -8.79% (inactive). Besides, the max response in assay [10] (setting [21]) is 5.46% and -18.7%; in assay [10] (setting [22]) it was 1.8% and -25.8%.

As for `CCc1c(C)[nH]c2c1C(=O)C(CN1CCOCC1)CC2` (stereo not given), the compound was classed as inactive in assay [19], in assay [8] and in assay [9]. For the same compound, the Potency result in assay [11], in [13], in assay [20], in assay [14], in [15] and in assay [16] was “inactive” throughout.
